Values joined by “and” are separate entries in the source; they are usually repeats but may differ in a detail not shown here. Identical values can stand only once. Active and inactive are the calls of the source. How the source made its calls: active means hit-call score of the fitted dose curve at least 0.9, where 1 is the maximum; inactive means score below 0.9.
Test: ATG_ISRE_CIS: Attagene CIS-FACTORIAL HepG2 Assay for human Interferon Regulatory Factor 1 (IRF1) binding to an Interferon-Stimulated Response Element (ISRE) (AID 2282948)
Conditions: HepG2 ISRE cis-reporter (Attagene), mRNA transcription readout; actives raise or lower the signal
Method: ATG_CIS is a cell-based, multiplexed-readout assay that uses HepG2, a human liver cell line, with measurements taken at 24 hours after chemical dosing in a 24-well plate.ATG_ISRE_CIS is one of 52 assay component(s) measured or calculated from the ATG_CIS assay. It is designed to make measurements of mRNA induction, a form of inducible reporter, as detected with fluorescence intensity signals by Reverse transcription polymerase chain reaction (RT-PCR) and Capillary electrophoresis technology.Data from the assay component ATG_ISRE_CIS was analyzed into 1 assay endpoint. This assay endpoint, ATG_ISRE_CIS, was analyzed with bidirectional fitting relative to DMSO as the negative control and baseline of activity. Using a type of inducible reporter, measures of mRNA for gain or loss-of-signal activity can be used to understand the reporter gene at the transcription factor-level as they relate to the gene IRF1. Furthermore, this assay endpoint can be referred to as a primary readout, because this assay has produced multiple assay endpoints where this one serves a reporter gene function. To generalize the intended target to other relatable targets, this assay endpoint is annotated to the dna binding intended target family, where the subfamily is interferon regulatory factors.
Human liver HepG2 cells are transiently transfected with multiple reporter transcription units (MRTUs) in 6-well plates using FuGene 6 reagent (Roche; 3 ml FuGene/1 mg DNA). The MRTU constructs are regulated by a cis-regulating element (promoter). […] A major difference between the CIS and TRANS system is that in CIS activities of endogenous TFs are measured, whereas the TRANS assay evaluates changes in activities of exogenous, chimeric NR-Gal4 proteins. […] At the end of 24 hour incubation, total RNA was isolated using TriZol reagent (Invitrogen). The isolated RNA is then reverse-transcribed using oligo(dT) primer and Mo-MLV reverse transcriptase (Invitrogen) with DNAse I (Ambion) treatment for 30 min. The one-tenth of the produced cDNA was amplified by PCR using Taq DNA polymerase (Invitrogen) and two reporter sequence-specific primers. The PCR products were fluorescently labeled by primer extension with 6-arboxyfluorescein (6-FAM) 5'-labeled reporter sequence-specific primer (2 min at 95 C, 20 s at 68 C and 10 min at 72 C) and these products were digested with 5U of HpaI (New England Biolabs) for 2h at 37 C. The fragments were purified using Qiaquick PCR columns (Qiagen), analyzed on an ABI 3130xL genetic analyzer (Applied Biosystems) with peak positions identified by using a set of X-rhodamine (ROX)-labeled MapMarker1000 molecular weight standards (BioVentures). The raw capillary electrophoresis data was processed using Attagraph software (Attagene).

SMILES | outcome | AC50
NCCN | inactive | 
CC(C)CCOCCC(C)C | inactive | 
CC1CCC(CO)CC1 (stereo not given) | inactive | 
CCCCCCC(C)(C)C(=O)O | inactive | 
O=P(O)(O)CCC(F)(F)C(F)(F)C(F)(F)C(F)(F)C(F)(F)C(F)(F)F | inactive | 
C=CC(=O)OCC(CO)(COCC(COC(=O)C=C)(COC(=O)C=C)COC(=O)C=C)COC(=O)C=C |  | 1.29 µM (active)
CC(=O)Nc1ccc(O)cc1 | inactive | 
C[C@]12CC[C@@H]3c4ccc(O)cc4CC[C@H]3[C@@H]1C[C@@H](O)[C@@H]2O | inactive | 
CCCCCCCCCCCCCCCCCC[N+](C)(C)Cc1ccccc1 |  | 12.8 µM (active)
COCC1CCC(CO)CC1 (stereo not given) | inactive | 
CC(O)COc1ccccc1 (stereo not given) | inactive | 
C/C=C/C(=O)C1=C(C)CCCC1(C)C |  | 69.9 µM (active)
Cc1cc(C(C)(C)C)c(O)c(C(C)(C)C)c1 | inactive | 
O=P(O)(O)CCC(F)(F)C(F)(F)C(F)(F)C(F)(F)C(F)(F)C(F)(F)C(F)(F)C(F)(F)F | inactive | 
c1ccc(CNc2ncnc3c2ncn3C2CCCCO2)cc1 (stereo not given) | inactive | 
CCOC(OCC)C(=O)c1ccccc1 | inactive | 
O=C(CCCN1CCC(O)(c2ccc(Cl)cc2)CC1)c1ccc(F)cc1 | inactive | 
C=Cc1ccc(O)c(OC)c1 | inactive | 
Brc1ccc(Oc2ccc(Br)cc2Br)cc1 | inactive | 
CCCCCCCCC(C)=O | inactive | 

SMILES | outcome | AC50
Cc1cc(C(=C2C=CC(=Nc3ccc(S(=O)(=O)O)cc3)C=C2)c2ccc(Nc3ccc(S(=O)(=O)O)cc3)cc2)cc(S(=O)(=O)O)c1N | inactive | 
CC(C)(C)c1ccc(O)c(O)c1 | inactive | 
N=C(N)c1ccc(OCCCCCOc2ccc(C(=N)N)cc2)cc1 |  | 57.9 µM (active)
O=C(O)c1cccc(C(=O)O)n1 | inactive | 
CCc1cccc(CC)c1NC(=O)C(=O)O | inactive | 
Cc1ccccc1C(OCCN(C)C)c1ccccc1 (stereo not given) | inactive | 
Cc1cc(=O)oc2cc(O)ccc12 | inactive | 
Clc1ccc2c(Cl)ccnc2c1 | inactive | 
FC(F)(F)N1C(F)(F)C(F)(F)OC(F)(F)C1(F)F | inactive | 
C[C@]12CC[C@@H]3c4ccc(O)cc4CC[C@H]3[C@@H]1CC[C@@H]2OC(=O)CCC1CCCC1 | inactive | 
CCCCC(CC)C(=O)O (stereo not given) | inactive | 
O=C(NO)c1ccccc1 |  | 44.4 µM (active) [middle of 4 runs]
C=CC(F)(F)C(F)(F)C(F)(F)C(F)(F)F | inactive | 
COc1cccc(O)c1 | inactive | 
CCCCCCCCC1CCC(=O)O1 (stereo not given) | inactive | 
OCCN1CN(CCO)CN(CCO)C1 |  | 159 µM (active)
CN(C)c1ccc(C(=C2C=CC(=[N+](C)C)C=C2)c2ccccc2)cc1 |  | 1.34 µM (active) and 1.85 µM (active)
Nc1ccn([C@@H]2O[C@H](CO)[C@@H](O)C2O)c(=O)n1 (stereo not given in full) | inactive | 
CCCCCC(C)OC(=O)COc1ccc(Cl)c2cccnc12 (stereo not given) | inactive | 
Cc1cc(Cc2cc(C)cc(C(C)(C)C)c2O)c(O)c(C(C)(C)C)c1 | inactive | 

Reference: PubChem BioAssay (EPA / NIEHS)
